The source of these data is ChEMBL document CHEMBL1961873, “Compounds: GSK PKIS; Assays: Nanosyn kinase panel” (2012).

For experiment [1], the system named is Tyrosine-protein kinase ABL1 (Homo sapiens), P00519 [T315I]. The conditions noted are these: at 1 µM.
For experiment [2], the system named is Tyrosine-protein kinase ABL1 (Homo sapiens), P00519 [Y253F]. The conditions noted are these: at 0.1 µM.
Experiment [3] has the same test system. The note with it: at 1 µM.
Experiment [4] concerns the target Tyrosine-protein kinase ABL1 (Homo sapiens) (UniProt P00519). The note with it: at 0.1 µM.
Experiment [5] shares this target. The note with it: at 1 µM.
The target of experiment [6] is ALK tyrosine kinase receptor (Homo sapiens) (UniProt Q9UM73). The conditions noted are these: at 0.1 µM.
Chain of ALK tyrosine kinase receptor (Homo sapiens) (Q9UM73 19-1620 limits assumed): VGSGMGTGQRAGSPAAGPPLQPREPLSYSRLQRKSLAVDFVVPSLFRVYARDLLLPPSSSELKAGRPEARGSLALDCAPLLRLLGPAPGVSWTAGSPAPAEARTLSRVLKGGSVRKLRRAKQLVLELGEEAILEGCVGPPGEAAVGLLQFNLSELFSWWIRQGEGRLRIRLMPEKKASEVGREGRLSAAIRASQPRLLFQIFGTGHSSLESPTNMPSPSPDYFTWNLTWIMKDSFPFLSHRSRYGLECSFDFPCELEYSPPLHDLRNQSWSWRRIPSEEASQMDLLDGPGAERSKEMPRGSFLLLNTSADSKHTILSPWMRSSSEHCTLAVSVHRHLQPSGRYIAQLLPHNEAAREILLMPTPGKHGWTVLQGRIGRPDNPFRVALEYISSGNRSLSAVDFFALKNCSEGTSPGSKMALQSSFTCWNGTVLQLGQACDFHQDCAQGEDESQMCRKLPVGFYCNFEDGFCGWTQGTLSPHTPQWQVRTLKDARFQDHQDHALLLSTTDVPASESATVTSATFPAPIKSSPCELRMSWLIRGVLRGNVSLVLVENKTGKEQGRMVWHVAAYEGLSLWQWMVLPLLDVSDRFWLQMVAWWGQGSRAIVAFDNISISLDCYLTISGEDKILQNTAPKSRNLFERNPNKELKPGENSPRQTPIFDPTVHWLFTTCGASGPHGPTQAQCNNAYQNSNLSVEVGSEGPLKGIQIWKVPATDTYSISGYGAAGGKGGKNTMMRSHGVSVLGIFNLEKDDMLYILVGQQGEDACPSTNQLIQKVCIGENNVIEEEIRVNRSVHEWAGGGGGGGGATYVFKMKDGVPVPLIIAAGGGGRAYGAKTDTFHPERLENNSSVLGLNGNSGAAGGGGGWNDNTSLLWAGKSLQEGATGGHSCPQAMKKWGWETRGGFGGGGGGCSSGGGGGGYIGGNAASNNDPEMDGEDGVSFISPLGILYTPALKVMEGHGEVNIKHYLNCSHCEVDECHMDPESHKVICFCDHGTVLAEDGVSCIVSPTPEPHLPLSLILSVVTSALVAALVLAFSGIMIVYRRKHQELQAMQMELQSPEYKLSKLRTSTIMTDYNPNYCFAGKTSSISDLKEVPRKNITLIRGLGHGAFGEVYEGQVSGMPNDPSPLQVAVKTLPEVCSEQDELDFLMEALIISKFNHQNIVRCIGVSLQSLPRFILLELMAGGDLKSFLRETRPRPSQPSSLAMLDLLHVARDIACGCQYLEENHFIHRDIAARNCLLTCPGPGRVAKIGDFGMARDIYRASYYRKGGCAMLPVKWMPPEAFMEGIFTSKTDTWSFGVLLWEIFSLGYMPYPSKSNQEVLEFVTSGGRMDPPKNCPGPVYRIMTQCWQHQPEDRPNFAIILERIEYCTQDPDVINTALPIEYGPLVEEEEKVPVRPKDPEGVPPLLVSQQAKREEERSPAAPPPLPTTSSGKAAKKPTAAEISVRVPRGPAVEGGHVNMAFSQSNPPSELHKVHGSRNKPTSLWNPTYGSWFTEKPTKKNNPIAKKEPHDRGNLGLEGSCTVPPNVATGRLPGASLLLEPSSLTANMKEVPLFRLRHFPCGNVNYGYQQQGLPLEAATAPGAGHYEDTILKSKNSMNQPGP
The target is the same in experiment [7]. The conditions noted are these: at 1 µM.
The target of experiment [8] is Tyrosine-protein kinase ABL2 (Homo sapiens) (UniProt P42684). The conditions noted are these: at 0.1 µM.
Chain of Tyrosine-protein kinase ABL2 (Homo sapiens) (P42684 whole entry): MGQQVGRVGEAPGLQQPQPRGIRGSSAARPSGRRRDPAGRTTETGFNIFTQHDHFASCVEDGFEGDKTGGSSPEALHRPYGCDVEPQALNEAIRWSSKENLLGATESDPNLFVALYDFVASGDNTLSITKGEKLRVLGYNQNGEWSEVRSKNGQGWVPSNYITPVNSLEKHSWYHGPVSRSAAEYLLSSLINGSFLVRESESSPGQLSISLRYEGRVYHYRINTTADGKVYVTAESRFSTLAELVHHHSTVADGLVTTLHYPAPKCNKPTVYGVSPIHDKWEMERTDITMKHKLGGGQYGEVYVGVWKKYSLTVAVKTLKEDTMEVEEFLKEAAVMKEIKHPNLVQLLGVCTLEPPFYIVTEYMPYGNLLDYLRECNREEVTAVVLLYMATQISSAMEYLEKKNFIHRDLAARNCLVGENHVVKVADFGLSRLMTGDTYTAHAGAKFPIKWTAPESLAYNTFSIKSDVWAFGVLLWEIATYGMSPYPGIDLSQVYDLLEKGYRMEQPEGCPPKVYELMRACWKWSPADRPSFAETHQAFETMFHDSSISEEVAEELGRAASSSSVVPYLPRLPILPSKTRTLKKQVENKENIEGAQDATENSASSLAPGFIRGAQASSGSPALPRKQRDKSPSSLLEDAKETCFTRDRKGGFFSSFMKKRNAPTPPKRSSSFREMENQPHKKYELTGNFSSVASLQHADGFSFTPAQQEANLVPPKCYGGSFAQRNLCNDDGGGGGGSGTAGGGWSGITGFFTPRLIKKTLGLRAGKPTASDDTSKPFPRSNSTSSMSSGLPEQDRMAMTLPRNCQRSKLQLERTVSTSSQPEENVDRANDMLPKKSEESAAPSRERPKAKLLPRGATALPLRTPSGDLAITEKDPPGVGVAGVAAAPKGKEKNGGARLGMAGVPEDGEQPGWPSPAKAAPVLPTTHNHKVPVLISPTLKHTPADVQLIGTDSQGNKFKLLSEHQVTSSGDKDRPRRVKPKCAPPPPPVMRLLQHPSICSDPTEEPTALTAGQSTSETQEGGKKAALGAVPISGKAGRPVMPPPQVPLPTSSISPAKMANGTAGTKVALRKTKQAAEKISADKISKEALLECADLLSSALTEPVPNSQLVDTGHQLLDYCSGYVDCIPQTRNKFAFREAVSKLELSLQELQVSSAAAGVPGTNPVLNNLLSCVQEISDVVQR
Experiment [9] shares this target. The conditions noted are these: at 1 µM.
For experiment [10], the target named is Tyrosine-protein kinase receptor UFO (Homo sapiens) (UniProt P30530). The conditions noted are these: at 0.1 µM.
Chain of Tyrosine-protein kinase receptor UFO (Homo sapiens) (P30530 whole entry): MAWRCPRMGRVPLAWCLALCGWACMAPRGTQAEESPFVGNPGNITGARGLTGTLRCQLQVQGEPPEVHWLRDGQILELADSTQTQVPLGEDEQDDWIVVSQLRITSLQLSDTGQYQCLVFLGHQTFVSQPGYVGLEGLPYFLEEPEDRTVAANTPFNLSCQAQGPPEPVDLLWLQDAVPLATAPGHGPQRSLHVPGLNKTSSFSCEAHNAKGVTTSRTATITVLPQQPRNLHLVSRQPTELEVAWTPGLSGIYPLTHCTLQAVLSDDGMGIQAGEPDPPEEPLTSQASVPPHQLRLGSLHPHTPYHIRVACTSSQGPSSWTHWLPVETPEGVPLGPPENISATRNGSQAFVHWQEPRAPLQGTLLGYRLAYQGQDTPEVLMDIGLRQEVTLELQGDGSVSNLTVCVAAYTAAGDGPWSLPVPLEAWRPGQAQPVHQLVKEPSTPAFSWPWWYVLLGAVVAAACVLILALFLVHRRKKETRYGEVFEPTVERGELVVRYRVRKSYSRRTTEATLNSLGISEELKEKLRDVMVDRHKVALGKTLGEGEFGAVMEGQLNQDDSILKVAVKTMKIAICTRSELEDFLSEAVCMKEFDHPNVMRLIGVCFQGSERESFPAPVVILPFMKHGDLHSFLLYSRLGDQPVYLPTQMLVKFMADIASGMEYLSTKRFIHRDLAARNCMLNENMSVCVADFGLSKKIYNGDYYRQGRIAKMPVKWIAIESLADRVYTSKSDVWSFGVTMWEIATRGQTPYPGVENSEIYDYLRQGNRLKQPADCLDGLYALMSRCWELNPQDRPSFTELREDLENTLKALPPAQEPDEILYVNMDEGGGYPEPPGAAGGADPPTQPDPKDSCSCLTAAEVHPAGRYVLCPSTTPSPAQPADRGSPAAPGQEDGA
For experiment [11] the target is unchanged. The conditions noted are these: at 1 µM.
Experiment [12] deals with Tyrosine-protein kinase Blk (Homo sapiens) (UniProt P51451). The conditions noted are these: at 0.1 µM.
Chain of Tyrosine-protein kinase Blk (Homo sapiens) (P51451 2-505 limits assumed): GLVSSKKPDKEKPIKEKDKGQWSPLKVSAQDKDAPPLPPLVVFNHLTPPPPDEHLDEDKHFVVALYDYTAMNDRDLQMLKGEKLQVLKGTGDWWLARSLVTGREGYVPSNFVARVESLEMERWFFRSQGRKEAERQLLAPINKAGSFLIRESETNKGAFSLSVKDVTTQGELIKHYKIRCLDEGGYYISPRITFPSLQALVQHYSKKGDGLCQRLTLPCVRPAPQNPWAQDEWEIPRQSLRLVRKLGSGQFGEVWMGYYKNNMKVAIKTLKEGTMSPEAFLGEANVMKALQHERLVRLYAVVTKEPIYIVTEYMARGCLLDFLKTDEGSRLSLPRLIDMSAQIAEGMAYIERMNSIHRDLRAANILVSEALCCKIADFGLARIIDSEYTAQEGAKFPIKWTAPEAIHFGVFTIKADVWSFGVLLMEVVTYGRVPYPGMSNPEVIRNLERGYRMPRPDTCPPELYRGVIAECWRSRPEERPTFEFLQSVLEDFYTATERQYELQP
Experiment [13] shares this target. The note with it: at 1 µM.
The target in experiment [14] is T1, Cytoplasmic tyrosine-protein kinase BMX (Homo sapiens) (UniProt P51813).
T1 sequence (whole entry): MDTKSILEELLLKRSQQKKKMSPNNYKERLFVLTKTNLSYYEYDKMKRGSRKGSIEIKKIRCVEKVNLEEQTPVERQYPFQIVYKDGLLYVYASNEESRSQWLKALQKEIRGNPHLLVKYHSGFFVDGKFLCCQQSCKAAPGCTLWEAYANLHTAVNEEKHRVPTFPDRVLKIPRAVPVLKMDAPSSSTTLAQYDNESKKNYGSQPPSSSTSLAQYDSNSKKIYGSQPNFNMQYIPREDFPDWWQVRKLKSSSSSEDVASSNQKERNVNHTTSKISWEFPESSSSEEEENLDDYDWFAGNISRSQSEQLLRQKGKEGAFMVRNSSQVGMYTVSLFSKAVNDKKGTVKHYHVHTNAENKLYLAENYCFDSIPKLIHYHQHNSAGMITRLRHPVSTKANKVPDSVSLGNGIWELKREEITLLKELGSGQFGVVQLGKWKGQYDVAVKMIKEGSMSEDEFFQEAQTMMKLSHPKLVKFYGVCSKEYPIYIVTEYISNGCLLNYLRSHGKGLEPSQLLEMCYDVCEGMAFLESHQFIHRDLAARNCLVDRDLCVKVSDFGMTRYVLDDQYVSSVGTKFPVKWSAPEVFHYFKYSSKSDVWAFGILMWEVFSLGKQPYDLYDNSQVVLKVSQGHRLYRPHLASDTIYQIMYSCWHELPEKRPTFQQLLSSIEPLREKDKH
The note with it: at 1 µM.

Experiment [15] deals with Protein-tyrosine kinase 6 (Homo sapiens) (UniProt Q13882). The note with it: at 0.1 µM.
The target is the same in experiment [16]. The conditions noted are these: at 1 µM.
The target in experiment [17] is Tyrosine-protein kinase BTK (Homo sapiens) (UniProt Q06187). The conditions noted are these: at 0.1 µM.
Chain of Tyrosine-protein kinase BTK (Homo sapiens) (Q06187 whole entry): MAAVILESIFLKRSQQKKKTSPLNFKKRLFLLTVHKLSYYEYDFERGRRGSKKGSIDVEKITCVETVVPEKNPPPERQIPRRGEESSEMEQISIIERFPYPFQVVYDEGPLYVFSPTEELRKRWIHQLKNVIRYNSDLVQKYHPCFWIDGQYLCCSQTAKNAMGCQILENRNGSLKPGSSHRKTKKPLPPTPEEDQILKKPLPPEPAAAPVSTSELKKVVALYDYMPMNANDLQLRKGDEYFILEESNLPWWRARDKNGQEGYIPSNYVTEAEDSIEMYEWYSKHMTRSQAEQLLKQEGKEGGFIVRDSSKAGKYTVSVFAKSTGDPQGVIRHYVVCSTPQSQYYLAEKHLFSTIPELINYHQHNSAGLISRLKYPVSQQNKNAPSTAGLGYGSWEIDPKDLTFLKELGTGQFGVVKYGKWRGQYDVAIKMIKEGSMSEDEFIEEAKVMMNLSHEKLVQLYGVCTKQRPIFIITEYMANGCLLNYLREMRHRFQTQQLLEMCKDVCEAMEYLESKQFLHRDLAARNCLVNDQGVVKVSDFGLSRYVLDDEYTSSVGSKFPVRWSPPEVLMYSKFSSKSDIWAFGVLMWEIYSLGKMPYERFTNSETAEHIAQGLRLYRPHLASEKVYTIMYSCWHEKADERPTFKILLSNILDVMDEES
For experiment [18] the target is unchanged. The note with it: at 1 µM.
For experiment [19], the target named is Tyrosine-protein kinase CSK (Homo sapiens) (UniProt P41240). The conditions noted are these: at 0.1 µM.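 Also: value given is the averaged percent inhibition of CSK kinase activity, from the GSK PKIS kinase inhibitor set screening panel.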
In experiment [20] the target is T1, Cytoplasmic tyrosine-protein kinase BMX (Homo sapiens). The conditions noted are these: at 0.1 µM.

For the compound `CC(C)c1ccc(Nc2nccc(-c3cnn4ncccc34)n2)cc1`, the inhibition in experiment [1] is 10.6%; in experiment [2] it was 4.68%; in experiment [3], 10%; in experiment [4], 3.33%; in experiment [5] it was 13.3%; in [6], 4.56%. Further, the inhibition in experiment [7] was 23.7%; in [8] it was 4.44%; in experiment [9], 10.6%; in experiment [10], -4.19%; in experiment [11] it was 0.39%; in experiment [12], 1.48%. Further, the inhibition is 4.76% in [13]; 5.9% in experiment [14]; 3.47% in experiment [15]; 6.47% in experiment [16]; -1.04% in [17]; -0.53% in experiment [18]. The inhibition in experiment [19] is 4.27%.

Take `Nc1nccc(-c2c(-c3ccc(F)cc3)ncn2CCCN2CCOCC2)n1`: the inhibition in experiment [1] worked out at 3.9%; in [2], 3.98%; in experiment [3], 6.6%; in [4], 2.4%; in experiment [5], 7.25%; in experiment [6], 2.67%. In addition, the inhibition in experiment [7] was 4.91%; in [8] it was 2.67%; in experiment [9] it was 0.55%; in experiment [10] it was -5.59%; in experiment [12] it was 2.93%; in [13], 5.42%. Also, the inhibition is 3.6% in experiment [20]; 2.77% in experiment [14]; 4.81% in experiment [15]; 10.8% in experiment [16]; -0.92% in experiment [17]; -0.14% in [18]. For the same compound, the inhibition in experiment [19] came to 2.1%.

Take `COC(=O)c1cncc(/C=C/c2c(C)cc(O)cc2C)c1`: the inhibition stood at 5.95% in experiment [1]; 13.9% in experiment [2]; 60.9% in [3]; 11% in experiment [4]; 62.9% in experiment [5]; 2.92% in experiment [6]. Besides, the inhibition in experiment [7] was 4.4%; in experiment [8] it was 12.5%; in experiment [9], 57.4%; in experiment [10], -3.94%; in experiment [11], -5.3%; in experiment [12], 3.73%. Moreover, the inhibition in [13] was 13.6%; in experiment [20] it was 4.1%; in [14] it was 29.6%; in experiment [15], 11.4%; in experiment [16], 50.2%; in [17] it was 1.9%. Further, the inhibition in experiment [18] came to 2.92%; in [19], 4.04%.

For the compound `Cc1ccc(NC(=O)CC2CC2)cc1-c1ccc(C(=O)NCC2CC2)cc1`, the inhibition in experiment [1] turned out to be 2.68%; in experiment [2], 5.1%; in experiment [3], 5.33%; in experiment [4], 6.36%; in [5], 8.53%; in experiment [6], 1.68%. Besides, the inhibition in [7] was 3.58%; in experiment [8] it was 8.79%; in experiment [9] it was 7.68%; in experiment [10], -3.14%; in [11], -1.55%; in experiment [12], 2.42%. The inhibition worked out at 2.73% in [13]; 1.08% in [20]; 5.01% in [14]; 4.58% in experiment [15]; 5.79% in experiment [16]; 1.4% in experiment [17]. For the same compound, the inhibition in experiment [18] was determined as 2.39%; in experiment [19], 4.41%.

As to `c1ccc(Nc2ncc(-c3ccccc3)o2)cc1`, the inhibition in [1] worked out at 7.7%; in experiment [2] it was 5.14%; in [3], 16.3%; in experiment [4], 4.09%; in experiment [5], 16.5%; in experiment [6], 2.99%. For the same compound, the inhibition is 3.91% in [7]; 5.2% in [8]; 22.7% in experiment [9]; -3.91% in experiment [10]; -3.74% in [11]; 1.98% in [12]. Further, the inhibition was 5.16% in experiment [13]; 1.56% in experiment [20]; 7.49% in [14]; 3.8% in experiment [15]; 7.06% in [16]; -0.11% in experiment [17]. The figures for the inhibition in experiment [18] and in experiment [19] were 0.49% and 4.22%, respectively.

As to `Cc1nc(-c2ccccc2)n2nc(NCCCN3CCOCC3)ncc12`, the inhibition in [1] amounted to 7.48%; in experiment [2], 1.75%; in experiment [3], 3.67%; in experiment [4], 5.87%; in experiment [5], 5.41%; in experiment [6] it was 2.79%. The inhibition in experiment [7] is 4.11%; in experiment [8] it was 2.85%; in experiment [9] it was 4.35%; in experiment [10], -1.08%; in experiment [11], -0.92%; in [12], 2.04%. For the same compound, the inhibition in experiment [13] was 4.14%; in [20], 3.56%; in [14], 5.57%; in experiment [15] it was -2.39%; in [16], 2.23%; in experiment [17] it was 0.19%. Besides, the inhibition in [18] was 0.66%; in experiment [19] it was -0.24%.

In the case of `Cc1cc(-c2ccccn2)cc(C)c1/C=C/c1cncc(-c2nn[nH]n2)c1`, the inhibition in experiment [1] came out at 1.41%; in experiment [2] it was 0.95%; in [3], 5.04%; in experiment [4], 7.78%; in experiment [5] it was 13%; in experiment [6], 3.44%. Moreover, the inhibition in experiment [7] was 5.05%; in experiment [8], 5.89%; in experiment [9], 20.2%; in experiment [10], -5.03%; in experiment [11] it was -1.94%; in experiment [12] it was 5.71%. Further, the inhibition in [13] stood at 33.4%; in experiment [20], 1.6%; in experiment [14] it was 31.2%; in experiment [15] it was 9.43%; in experiment [16], 51%; in experiment [17], 2.43%. For the same compound, the inhibition in experiment [18] was found to be 0.75%; in experiment [19], 1.73%.

For orientation: inhibition means the relative decrease from the control value, in per cent.
